Measured values: PubChem BioAssay (NCATS)
Results filed as inconclusive are left out. Active and inactive are the calls of the source. The call rests on the fitted dose curve; in most records, active means well fitted inhibition curve with a large enough effect; inconclusive means small, poorly fitted or top-dose-only effect; inactive means flat fitted curve, though single readings scatter.

How the values were obtained:
Experiment in all cases: qHTS profiling for inhibitors of Plasmodium falciparum proliferation (AID 504749); further: nearly all actives have a fitted effect of over 60% in size
Settings in all cases: P. falciparum in erythrocytes, SYBR Green DNA, 72 h; series mostly up to 28.7 µM
CP325 = test system: CP325
Summary of the method: (§1)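 SYBR Green fluorescence (ex 485 nm, em 535 nm) reports parasite DNA after 72 h compound exposure of infected red cells at 0.3% parasitemia, 2.5% hematocrit; signal normalized to 0.29 uM artemisinin and vehicle wells.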

CP329 = test system: CP329
Summary of the method: as §1

CP335 = test system: CP335
Summary of the method: as §1

DFO2036 = test system: DFO2036
Summary of the method: as §1

DIV14 = test system: DIV14
Summary of the method: as §1

DIV17 = test system: DIV17
Summary of the method: as §1

DIV30 = test system: DIV30
Summary of the method: as §1

Dd2 = test system: Dd2
Summary of the method: as §1

ECU = test system: ECU
Summary of the method: as §1

FAB9 = test system: FAB9
Summary of the method: as §1

GB4 = test system: GB4
Summary of the method: as §1

HB3 = test system: HB3
Summary of the method: as §1

ICS = test system: ICS
Summary of the method: as §1

JCK = test system: JCK
Summary of the method: as §1

N140 = test system: N140
Summary of the method: as §1

P93_24 = test system: P93_24
Summary of the method: as §1

P94_40 = test system: P94_40
Summary of the method: as §1

PAD = test system: PAD
Summary of the method: as §1

PC15 = test system: PC15
Summary of the method: as §1

PC26 = test system: PC26
Summary of the method: as §1

Measured: Potency

Cc1ccnc2c1NC(=O)c1cccnc1N2C1CC1
inactive: CP325 | CP329 | CP335 | DFO2036 | DIV14 | DIV17 | DIV30 | Dd2 | ECU | FAB9 | GB4 | HB3 | ICS | JCK | N140 | P93_24 | P94_40 | PAD | PC15 | PC26

Cc1cccc(N(C)C(=S)Oc2ccc3ccccc3c2)c1
inactive: CP325 | CP329 | CP335 | DFO2036 | DIV14 | DIV17 | DIV30 | Dd2 | ECU | FAB9 | GB4 | HB3 | ICS | JCK | N140 | P93_24 | P94_40 | PAD | PC15 | PC26

CCCc1cc(C(N)=S)ccn1
inactive: CP325 | CP329 | CP335 | DFO2036 | DIV14 | DIV17 | DIV30 | Dd2 | ECU | FAB9 | GB4 | HB3 | ICS | JCK | N140 | P93_24 | P94_40 | PAD | PC15 | PC26

COc1cc(NS(=O)(=O)c2ccc(N)cc2)nc(OC)n1
inactive: CP325 | CP329 | CP335 | DFO2036 | DIV14 | DIV17 | DIV30 | Dd2 | ECU | FAB9 | GB4 | HB3 | JCK | N140 | P93_24 | P94_40 | PAD | PC15

CC(C)Cn1cnc2c(N)nc3ccccc3c21
inactive: CP325 | CP329 | CP335 | DFO2036 | DIV14 | DIV17 | DIV30 | Dd2 | ECU | FAB9 | GB4 | ICS | JCK | N140 | P93_24 | P94_40 | PAD | PC15 | PC26

OC(Cn1cncn1)(Cn1cncn1)c1ccc(F)cc1F
inactive: CP325 | CP329 | CP335 | DFO2036 | DIV17 | DIV30 | Dd2 | ECU | FAB9 | GB4 | HB3 | ICS | JCK | N140 | P93_24 | P94_40 | PAD | PC15 | PC26

COc1c(N2CCNC(C)C2)c(F)cc2c(=O)c(C(=O)O)cn(C3CC3)c12 (centres undefined)
inactive: CP325 | CP329 | CP335 | DFO2036 | DIV14 | DIV17 | DIV30 | ECU | FAB9 | GB4 | HB3 | ICS | JCK | N140 | P93_24 | P94_40 | PAD | PC15 | PC26

CCC(C)(C)c1ccc(CC(C)CN2C[C@@H](C)O[C@@H](C)C2)cc1 (some centres undefined)
inactive: CP325 | CP329 | CP335 | DFO2036 | DIV17 | DIV30 | ECU | FAB9 | GB4 | JCK | N140 | P93_24 | P94_40 | PAD | PC15 | PC26

CN1CCN(c2c(F)cc3c(=O)c(C(=O)O)cn4c3c2OCN4C)CC1
inactive: CP325 | CP329 | CP335 | DFO2036 | DIV14 | DIV17 | DIV30 | Dd2 | ECU | FAB9 | GB4 | HB3 | ICS | JCK | N140 | P94_40 | PAD | PC15 | PC26

Cc1nnc(NS(=O)(=O)c2ccc(N)cc2)s1
inactive: CP325 | CP329 | CP335 | DFO2036 | DIV14 | DIV17 | DIV30 | Dd2 | ECU | FAB9 | GB4 | HB3 | ICS | JCK | N140 | P93_24 | P94_40 | PC15 | PC26

COc1cnc(NS(=O)(=O)c2ccc(N)cc2)nc1
inactive: CP325 | CP329 | CP335 | DFO2036 | DIV14 | DIV17 | DIV30 | Dd2 | ECU | FAB9 | GB4 | HB3 | ICS | JCK | N140 | P94_40 | PAD | PC15 | PC26

O=P(O)(O)C(O)(Cc1cccnc1)P(=O)(O)O
inactive: CP325 | CP329 | CP335 | DFO2036 | DIV14 | DIV17 | Dd2 | ECU | FAB9 | GB4 | HB3 | ICS | JCK | N140 | P93_24 | P94_40 | PAD | PC15 | PC26

NC(N)=NC(N)=NCCc1ccccc1
inactive: CP325 | CP329 | CP335 | DFO2036 | DIV14 | DIV17 | DIV30 | Dd2 | ECU | FAB9 | GB4 | HB3 | ICS | JCK | N140 | P93_24 | P94_40 | PAD | PC15 | PC26

COc1ccc(C(=O)CC(=O)c2ccc(C(C)(C)C)cc2)cc1
inactive: CP325 | CP329 | CP335 | DFO2036 | DIV14 | DIV17 | DIV30 | ECU | FAB9 | GB4 | JCK | N140 | P93_24 | P94_40 | PAD | PC15 | PC26
